Screen size: about 39,000 compounds; about 1,500 (3.8%) were called active. Many of the other results were omitted from the sample, so actives are more common in it than they were.
System: HSkMC (human skeletal muscle cells)
Test: cytotoxicity call (relative viability < 0.9)
Conditions: 10 µM

Row | SMILES | cytotoxicity call
1 | COc1ccccc1-c1cccc(-c2nc(C(=O)Nc3nccs3)cc3c2[C@@H](CCO)N(C(=O)CC2CC2)C3)c1 | inactive
2 | COc1ccccc1C(=O)Nc1ccc2c(c1)C(=O)N(C)[C@@H]1CC[C@@H](CC(=O)NCc3ccc(Cl)c(Cl)c3)O[C@H]1CO2 | active
3 | C[C@@H]1CCCCO[C@@H](CN(C)C(=O)CCC(F)(F)F)[C@@H](C)CN([C@@H](C)CO)C(=O)c2cc(NC(=O)c3ccccc3)ccc2O1 | inactive
4 | Cc1ccc(S(=O)(=O)Nc2ccc3c(c2)C(=O)N([C@H](C)CO)C[C@@H](C)[C@@H](CN(C)Cc2ccc(Cl)c(Cl)c2)OCCCC[C@H](C)O3)cc1 | inactive
5 | COc1ccc(S(=O)(=O)Nc2ccc3c(c2)C(=O)N([C@@H](C)CO)C[C@@H](C)[C@@H](CN(C)Cc2ccc(-c4ccccc4)cc2)O3)cc1 | active
6 | C[C@@H]1CCCCO[C@H](CN(C)C(=O)Nc2cccc3ccccc23)[C@H](C)CN([C@H](C)CO)C(=O)c2cc(NS(=O)(=O)c3ccc(Cl)cc3)ccc2O1 | inactive
7 | Cc1ccc(S(=O)(=O)Nc2ccc3c(c2)C(=O)N([C@H](C)CO)C[C@@H](C)[C@@H](CN(C)C(=O)Nc2cccc4ccccc24)O3)cc1 | inactive
8 | COc1ccc([Si](C)(C)[C@@H]2[C@@H](CCn3cc(CCO)nn3)O[C@]3(C(=O)N(Cc4cccc(N5C(=O)c6cccc7cccc5c67)c4)c4ccccc43)[C@H]2C)cc1 | active
9 | C[C@H](CO)N1C[C@H](C)[C@H](CN(C)S(=O)(=O)c2ccccc2)Oc2ccc(NS(=O)(=O)c3cn(C)cn3)cc2C1=O | inactive
10 | C[C@@H]1CCCCO[C@H](CN(C)C(=O)Nc2ccc3c(c2)OCO3)[C@@H](C)CN([C@H](C)CO)C(=O)c2cc(NC(=O)CCC(F)(F)F)ccc2O1 | inactive
11 | COc1ccc(S(=O)(=O)N(C)C[C@H]2Oc3ccc(NC(=O)CCCN(C)C)cc3CC(=O)N([C@@H](C)CO)C[C@@H]2C)cc1 | inactive
12 | COc1cccc(-c2ccc3c(c2)O[C@@H](CN(C)C(=O)C2CCOCC2)[C@@H](C)CN([C@@H](C)CO)S3(=O)=O)c1 | inactive
13 | COc1cccc(NC(=O)N(C)C[C@H]2Oc3ncc(C#Cc4cccnc4)cc3C(=O)N([C@@H](C)CO)C[C@@H]2C)c1 | inactive
14 | C[C@@H]1CCCCO[C@@H](CN(C)S(=O)(=O)c2cccs2)[C@H](C)CN([C@@H](C)CO)C(=O)c2cc(NC(=O)Nc3ccc(F)cc3)ccc2O1 | inactive
15 | C[C@@H]1CCCCO[C@@H](CN(C)S(=O)(=O)c2ccc(F)cc2)[C@@H](C)CN([C@@H](C)CO)C(=O)c2cc(NC(=O)NC3CCCCC3)ccc2O1 | inactive
16 | COc1ccc(S(=O)(=O)N(C)C[C@@H]2OCCCC[C@H](C)Oc3ccc(NS(=O)(=O)c4ccc(Cl)cc4)cc3C(=O)N([C@H](C)CO)C[C@H]2C)cc1 | inactive
17 | C[C@@H]1CN([C@@H](C)CO)C(=O)c2cc(NS(=O)(=O)c3ccc(F)cc3)ccc2O[C@@H](C)CCCCO[C@@H]1CN(C)C(=O)Nc1ccccc1 | inactive
18 | C[C@H]1CN([C@@H](C)CO)C(=O)Cc2cc(NC(=O)Cc3cn(C)c4ccccc34)ccc2O[C@H]1CN(C)Cc1ccc(C(F)(F)F)cc1 | inactive
19 | COc1ccc(CN(C)C[C@@H]2Oc3ccc(NC(=O)CCN4CCOCC4)cc3CC(=O)N([C@@H](C)CO)C[C@@H]2C)cc1 | inactive
20 | C[C@@H]1CN([C@@H](C)CO)C(=O)c2cccc(NC(=O)Nc3ccc(F)cc3)c2O[C@@H]1CN(C)C(=O)Nc1ccc(C(F)(F)F)cc1 | inactive
21 | CCCNC(=O)c1cc2c(c(-c3cccc(-c4cc5ccccc5o4)c3)n1)[C@H](CCO)N(C(=O)NC(C)C)C2 | inactive
22 | Nc1ccc(/C=C/C(=O)NCc2cc3cc(-c4ccc(C(=O)N5CCC(F)(F)CC5)cc4)cc(-c4ccc(F)cc4)c3o2)cn1 | active
23 | C=CCNC(=O)[C@@H]1[C@H]2C(=O)O[C@H](c3ccccc3)[C@H](c3ccccc3)N2[C@H](c2ccccc2OCCO)[C@@]12C(=O)Nc1ccc(C#CC3=CCCCC3)cc12 | active
24 | Cc1ccc(S(=O)(=O)N(C)C[C@H]2Oc3c(NC(=O)Nc4ccc(C(F)(F)F)cc4)cccc3C(=O)N([C@H](C)CO)C[C@H]2C)cc1 | active
25 | C[C@]12CC[C@@H]3[C@]4(C=C[C@@]5(C=C4C(=O)C4CCCCC4)C[C@@H](O)CC[C@]35C)[C@@H]1CC[C@@]2(O)CN1CCC(n2c(=O)[nH]c3ccccc32)CC1 | inactive
26 | C[C@@H]1CN([C@@H](C)CO[Si](C)(C)C(C)(C)C)C(=O)c2cc(NC(=O)Nc3ccccc3)ccc2O[C@@H](C)CCCCO[C@H]1CN(C)S(=O)(=O)c1ccc(F)cc1 | inactive

Row | SMILES | cytotoxicity call
27 | Cc1cnc(Nc2ccc(F)cc2Cl)nc1-c1c[nH]c(C(=O)N[C@H](CO)c2cccc(Cl)c2)c1 | active
28 | Cc1ccc(S(=O)(=O)N(C)C[C@H]2Oc3c(NS(=O)(=O)c4c(C)noc4C)cccc3C(=O)N([C@@H](C)CO)C[C@H]2C)cc1 | inactive
29 | Clc1ccc(-c2nnc(Nc3ccccc3)s2)c(Cl)c1 | inactive
30 | O=C(C[C@H]1C[C@@H]2c3cc(NC(=O)Nc4ccc(C(F)(F)F)cc4)ccc3O[C@@H]2[C@@H](CO)O1)NCc1cc(F)ccc1F | active
31 | CN1N=C2CCN(C(=O)[C@@H](COCc3ccccc3)NC(=O)C(C)(C)N)C[C@@]2(Cc2ccccc2)C1=O | inactive
32 | C[C@H]1CN([C@@H](C)CO)C(=O)c2cccc(NC(=O)Nc3ccc(C(F)(F)F)cc3)c2O[C@H]1CN(C)S(=O)(=O)c1ccc(F)cc1 | inactive
33 | C[C@H](CO)N1C[C@H](C)[C@H](CN(C)S(=O)(=O)c2cccs2)Oc2c(NC(=O)Nc3cccc4ccccc34)cccc2C1=O | inactive
34 | CCOc1nc2ccccc2c(=O)n1CCO | inactive
35 | c1ccc(Cn2c(-c3ccc(OC[C@H](C4CCNCC4)n4c(-c5ccccc5)nc5ccccc54)cc3)nc3ccccc32)cc1 | active
36 | C[C@H](CO)N1C[C@H](C)[C@H](CN(C)S(=O)(=O)c2cn(C)cn2)Oc2ncc(C3=CCCC3)cc2C1=O | inactive
37 | C[C@H](CO)N1C[C@H](C)[C@H](CN(C)S(C)(=O)=O)Oc2ccc(NC(=O)C3CCCCC3)cc2CC1=O | inactive
38 | Cc1noc(C)c1S(=O)(=O)Nc1ccc2c(c1)C(=O)N([C@H](C)CO)C[C@H](C)[C@@H](CN(C)Cc1ccc(Oc3ccccc3)cc1)O2 | inactive
39 | C[C@@H]1CN([C@H](C)CO)C(=O)Cc2cc(NS(=O)(=O)c3ccc(Cl)cc3)ccc2O[C@H]1CN(C)Cc1ccc(C(=O)Nc2ccccc2N)cc1 | inactive
40 | COc1ccc2c3c([nH]c2c1)[C@@H](CO)N(C[C@]13CCN(CC1)Cc1ccc(cc1)F)C(=O)Nc1ccc(cc1)F | active
41 | CCCCCCO[C@@H](C)c1cccc(-c2csc(NC(=O)c3cc(Cl)c(/C=C(\C)C(=O)O)c(Cl)c3)n2)c1OC | active
42 | C[C@H]1CCCCO[C@H](CN(C)S(=O)(=O)c2ccc(Cl)cc2)[C@@H](C)CN([C@@H](C)CO)C(=O)c2cc(NS(=O)(=O)c3ccc(Cl)cc3)ccc2O1 | inactive
43 | Cc1ccc(S[C@]2(C(=O)NC(C)C)CC(=O)N(C3CCCCC3)[C@@H]2c2ccc(CO)cc2I)cc1 | inactive
44 | C[C@@H]1CN([C@H](C)CO)C(=O)c2cccc(NC(=O)c3ccc(-c4nccs4)cc3)c2O[C@H]1CN(C)Cc1ccccc1 | inactive
45 | Cl.Nc1c2c(nc3ccccc13)CCCC2 | inactive
46 | COc1ccc(CN(C)C[C@@H]2OCCCC[C@H](C)Oc3ccc(NC(=O)Nc4ccc(C(F)(F)F)cc4)cc3C(=O)N([C@H](C)CO)C[C@@H]2C)cc1 | active
47 | CC/1=C(CCC(=O)O)/C/2=C/c3[nH]c(c(c3CCC(=O)O)C)/C=C/3\N=C(/C=C/4\N=C(\C=C1/N2)C(=C4C)C=C)C(=C3C)C=C | inactive
48 | C[C@@H]1CCCCO[C@H](CN(C)S(=O)(=O)c2ccc(F)cc2)[C@H](C)CN([C@@H](C)CO)C(=O)c2cc(NS(=O)(=O)c3ccc(Cl)cc3)ccc2O1 | inactive
49 | C[C@H]1CCCCO[C@H](CN(C)C(=O)c2ccccc2)[C@@H](C)CN([C@@H](C)CO)C(=O)c2cc(NC(=O)Nc3ccc4c(c3)OCO4)ccc2O1 | inactive
50 | COc1ccccc1C#Cc1ccc2c(c1)O[C@@H](CN(C)Cc1ccncc1)[C@H](C)CN([C@H](C)CO)S2(=O)=O | active
51 | CO[C@@H]1CN(C)C(=O)c2cc(NS(=O)(=O)CC(F)(F)F)ccc2OC[C@@H](C)N(C(=O)NC(C)C)C[C@@H]1C | inactive
52 | C[C@H]1CN([C@@H](C)CO)C(=O)Cc2cc(NC(=O)Nc3cccc4ccccc34)ccc2O[C@@H]1CN(C)C(=O)Nc1ccc(C(F)(F)F)cc1 | inactive
